# Compounds without any hit were thinned out: in the full panel of roughly 79,000, 15% have a hit. A number with no mark means an inactive call. Calls of active or inactive are those of the source. No stated cut-off is given here; in the data, active means growth inhibition above about 70%; inactive means the rest.
# Tests used:
# [1] = NCI Yeast Anticancer Drug Screen. Data for the rad50 strain (AID 155);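 further: 0% = growth of vehicle-only cultures of the same strain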; details: S. cerevisiae rad50 strain growth inhibition, active compounds read high
# Method in brief: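 A DNA repair-deficient yeast mutant serves as the test organism; compound-induced growth inhibition is calculated against vehicle-treated cells.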
# [2] = NCI Yeast Anticancer Drug Screen. Data for the mec2-1 strain (AID 157); details: S. cerevisiae mec2-1 strain, active compounds read high
# Method in brief: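 Readout is yeast growth inhibition, normalised to vehicle-treated controls, in the mec2-1 strain exposed to compound.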
# [3] = NCI Yeast Anticancer Drug Screen. Data for the sgs1 mgt1 strain (AID 161);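 further: 0% = growth of cultures given vehicle only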; details: S. cerevisiae sgs1 mgt1 strain, active compounds read high
# Method in brief: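 Growth of a repair-deficient yeast mutant was monitored after compound treatment and expressed as inhibition relative to vehicle-treated cultures.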
# [4] = NCI Yeast Anticancer Drug Screen. Data for the cln2 rad14 strain (AID 165);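 further: 0% = growth equal to vehicle treated cultures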; details: S. cerevisiae cln2 rad14 strain, active compounds read high
# Method in brief: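 Relative to vehicle controls, growth inhibition of compound-treated cln2 rad14 yeast was recorded.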
# [5] = NCI Yeast Anticancer Drug Screen. Data for the bub3 strain (AID 167); details: S. cerevisiae bub3 mutant strain, active compounds read high
# Method in brief: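 Inhibition values come from growth of compound-treated mutant yeast normalised to vehicle-treated controls.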
# [6] = NCI Yeast Anticancer Drug Screen. Data for the mlh1 rad18 strain (AID 175); details: S. cerevisiae mlh1 rad18 strain growth inhibition, active compounds read high
# Method in brief: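 Test agents were incubated with a yeast strain of defined genotype (DNA damage repair defect). Inhibition of growth was derived by comparison with vehicle-exposed cultures.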
# [7] = at 5.0 µM (retest, dose inferred, filed as 0.5)
# [8] = at 50.0 µM (retest, dose inferred, filed as 5.0)
Compound,"growth inhibition [1, 7]","growth inhibition [1, 8]",growth inhibition ([1]; at 50.0 µM),"growth inhibition [2, 7]","growth inhibition [2, 8]",growth inhibition ([2]; at 50.0 µM),"growth inhibition [3, 7]","growth inhibition [3, 8]",growth inhibition ([3]; at 50.0 µM),"growth inhibition [4, 7]","growth inhibition [4, 8]",growth inhibition ([4]; at 50.0 µM),"growth inhibition [5, 7]","growth inhibition [5, 8]",growth inhibition ([5]; at 50.0 µM),"growth inhibition [6, 7]","growth inhibition [6, 8]",growth inhibition ([6]; at 50.0 µM)
CCC1(CC)C(=O)[N-]C(=O)[N-]C1=O.[Au+].[Au+].c1ccc([PH+](c2ccccc2)c2ccccc2)cc1.c1ccc([PH+](c2ccccc2)c2ccccc2)cc1,99% (active),94% (active),1.75%,99% (active),97% (active),80.6% (active),99% (active),96% (active),-4.5%,95% (active),96% (active),35.1%,99% (active),90% (active),2.2%,98% (active),96% (active),4.65%
O=c1c(O)c(-c2ccccc2)oc2ccccc12.[Pb],3%,97% (active),94.7% (active),-2%,97% (active),92.6% (active),6%,24%,98.4% (active),-2%,98% (active),47.8%,-6%,98% (active),96.2% (active),8%,98% (active),98.1% (active)
O=C1C(F)=C(N2CC2)C(=O)C(F)=C1N1CC1,99% (active),99% (active),91.7% (active),100% (active),99% (active),94% (active),100% (active),99% (active),91% (active),100% (active),99% (active),91.5% (active),98% (active),99% (active),92.8% (active),99% (active),99% (active),91.5% (active)
CC1(C)OCC(COC(=O)C=[N+]=[N-])O1 (centres undefined),0%,-10%,2.75%,0%,-7%,0.75%,11%,-4%,-7.5%,-3%,-14%,-6.95%,2%,-3%,-2.25%,-2%,-14%,42.5%
O=C(O)c1ccccc1[Se][Se]c1ccccc1C(=O)O,50%,73% (active),21.1%,26%,56%,10.8%,53%,67%,15.9%,31%,46%,8.05%,49%,70% (active),34.1%,56%,74% (active),74.5% (active)
COc1cc(C=Nc2cc(Br)c(OC)c(Br)c2)ccc1N(CCCl)CCCl,1%,73% (active),84.5% (active),-12%,79% (active),31.4%,-1%,45%,76.2% (active),1%,46%,55.7%,-8%,-3%,-1.45%,54%,95% (active),83.2% (active)
[Br][Hg][CH2]COC[CH2][Hg][Br],95% (active),99% (active),99.4% (active),98% (active),100% (active),99.6% (active),98% (active),51%,99.5% (active),83% (active),99% (active),98.8% (active),96% (active),99% (active),99% (active),95% (active),99% (active),99.1% (active)
ClCCN(CCCl)B(N(CCCl)CCCl)N(CCCl)CCCl,-1%,-6%,98.8% (active),-23%,0%,99.3% (active),-11%,10%,99.1% (active),0%,-2%,99.2% (active),3%,-6%,98.8% (active),-13%,-26%,99.3% (active)
Cc1cc(N(CCCl)CCCl)ccc1CN1CCCN(Cc2ccc(N(CCCl)CCCl)cc2C)C1c1cccc(F)c1,6%,97% (active),40.8%,-27%,99% (active),18%,1%,98% (active),80.5% (active),2%,97% (active),-0.15%,3%,98% (active),2.15%,8%,95% (active),76.5% (active)
COC1CC2C(C[CH]1[Hg][Cl])C2(Cl)Cl (centres undefined),99% (active),99% (active),99.5% (active),100% (active),100% (active),99.6% (active),100% (active),99% (active),99.5% (active),99% (active),99% (active),99.2% (active),99% (active),99% (active),98% (active),99% (active),99% (active),99.5% (active)
O=P1(NCCCl)OC(c2ccccc2)=CCN1CCCl (centres undefined),-1%,-1%,97.9% (active),-5%,6%,94.1% (active),1%,-1%,99% (active),-2%,5%,96% (active),-2%,-1%,89.6% (active),-3%,1%,98.8% (active)
CCCCCCCCCCCCCCCc1cccc(O)c1O,-2%,-7%,51.2%,-2%,3%,92.1% (active),-1%,27%,51.5%,-4%,-8%,-5.3%,1%,-4%,48.4%,-6%,7%,82.7% (active)
CCc1cc2c(cc1-c1csc(C/C(N)=N/O)n1)C(C)(C)CCC2(C)C,55%,88% (active),89.5% (active),38%,92% (active),90.7% (active),52%,93% (active),91.4% (active),39%,96% (active),89.7% (active),48%,93% (active),91% (active),60%,94% (active),90.3% (active)
COc1cc(C2c3cc4c(cc3[C@@H](Nc3ccc(F)cc3)C3COC(=O)[C@H]23)OCO4)cc(OC)c1O (some centres undefined),96% (active),96% (active),85.3% (active),97% (active),98% (active),91.2% (active),94% (active),99% (active),88.9% (active),41%,99% (active),87.8% (active),99% (active),99% (active),88.6% (active),95% (active),95% (active),88.1% (active)
CC/C(=C(/CC)c1ccc(OP(N)(=O)N(CCCl)CCCl)cc1)c1ccc(OP(N)(=O)N(CCCl)CCCl)cc1 (centres undefined),18%,33%,17.1%,-5%,26%,5.6%,2%,42%,34.7%,3%,31%,-9.95%,29%,34%,0.1%,26%,51%,66.8%
C[CH2][Sn][CH2]C.c1cc[c]([Ge]([c]2ccccc2)[c]2ccccc2)cc1.c1cc[c]([Sn]([c]2ccccc2)[c]2ccccc2)cc1,99% (active),96% (active),99.2% (active),99% (active),98% (active),99.5% (active),100% (active),98% (active),99.5% (active),98% (active),97% (active),98.4% (active),99% (active),95% (active),99.3% (active),99% (active),97% (active),98.8% (active)
N#Cc1ccccc1C(Cl)(Cl)Cl,3%,-6%,-5.55%,6%,12%,-21.9%,-8%,3%,-7.1%,38%,18%,27.1%,26%,13%,16.4%,9%,28%,-0.3%
NC(Cc1c[nH]c2ccccc12)P(=O)(O)O (centres undefined),-1%,37%,38.1%,0%,87% (active),13.4%,3%,29%,-7.75%,1%,96% (active),22.9%,-9%,98% (active),-0.8%,-9%,47%,26%

# Source: PubChem BioAssay (NCI)
